Reference: PubChem BioAssay
Several values for one entry are separate records, joined by “and”; a condition that tells them apart may be missing. Equal values may be shown once. Inconclusive results are not listed. A structure can be active in one record and inactive in another. Activity calls are given as the source filed them.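 The calls were made as follows, unless noted: active = normalized viability below 100% at a tested concentration; inactive = the rest.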

What was measured:
[1] = viability loss in pontine glioma line – cell-based, SU-DIPG-XVII, MIPE5.0, CellTiter-Glo, qHTS, dose response (AID 1347060; cut-off not given, nearly all actives have AC50 up to about 26 µM;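 also: cells exposed to compound for 48 hours before viability readout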); conditions: CellTiter-Glo ATP luminescence
[2] = viability loss in pontine glioma line – cell-based, SU-DIPG-XIII, MIPE4.0, CellTiter-Glo, qHTS, dose response (AID 1347061; cut-off not given, nearly all actives have AC50 up to about 37 µM;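 also: cells exposed to compound for 48 hours before readout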); conditions: CellTiter-Glo ATP luminescence
[3] = viability loss in pontine glioma line – cell-based, JHH-DIPG-1, MIPE4.0, CellTiter-Glo, qHTS, dose response (AID 1347062; cut-off not given, nearly all actives have AC50 up to about 27 µM;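 also: cells exposed to compound for two days before readout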); conditions: JHH-DIPG-1 viability, CellTiter-Glo ATP luminescence
[4] = viability loss in pontine glioma line – cell-based, SU-DIPG-IV, MIPE4.0, CellTiter-Glo, qHTS, dose response (AID 1347063; cut-off not given, nearly all actives have AC50 up to about 30 µM;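 also: compound exposure lasted 48 hours before the viability readout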); conditions: CellTiter-Glo ATP luminescence
[5] = viability loss in pontine glioma line – cell-based, SU-DIPG-XIII, MIPE5.0, CellTiter-Glo, qHTS, dose response (AID 1347064; cut-off not given, nearly all actives have AC50 up to about 23 µM;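 also: cells exposed to compound for 48 hours before the viability read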); conditions: CellTiter-Glo ATP luminescence
[6] = viability loss in pontine glioma line – cell-based, SU-DIPG-XXV, MIPE5.0, CellTiter-Glo, qHTS, dose response (AID 1347065; cut-off not given, nearly all actives have AC50 up to about 26 µM;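 also: cells exposed to compound for 48 hours before ATP readout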); conditions: CellTiter-Glo ATP luminescence
[7] = growth inhibition of DIPG cells – cell-based, MIPE4.0 library, CellTiter-Glo luminescence, qHTS (AID 1347066; cut-off not given, nearly all actives have AC50 up to about 30 µM;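 also: cells exposed to compound for 48 hours before readout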); conditions: SU-DIPG-VI viability, CellTiter-Glo ATP luminescence
[8] = JHH-DIPG-1 glioma cell viability, MIPE5.0 library, CellTiter-Glo luminescence, qHTS (AID 1347067; cut-off not given, nearly all actives have AC50 up to about 26 µM;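 also: cells exposed to compound for 48 hours before readout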); conditions: JHH-DIPG-1 glioma viability, CellTiter-Glo ATP luminescence
[9] = compounds altering HSF1 focus formation in cells – imaging, Selleck Cancer Library (AID 1347162; in the data active = plate-normalised HSF1 focus index below about 0.46); conditions: human cells, HSF1 nuclear foci imaging, at 10 µM; SSMD: measured here: HSF1 foci SSMD mean; cell count: measured here: cell number; plate-normalised HSF1 focus index: stronger effect = lower value
[10] = viability loss with induced miR-34 in A549 – imaging, A549 dox-inducible miR-34, nuclei and caspase counts, primary screen (AID 1347080;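 active = compounds whose cell count with miR-34 switched on is under 0.7 times the count with it off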); conditions: A549 miR-34 inducible, Hoechst nuclei count, 48 h
[11] = MELAS cybrid and Rieske KO viability enhancers – cell-based, MELAS cybrids, Rieske KO mouse fibroblasts, CellTiter-Glo, primary screen (AID 1508586;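 active = mean z-score across replicates of 1.96 or higher in either the MELAS or the Rieske mutant cell line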;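 also: z relative to plate mean and SD of compound and empty wells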); conditions: low glucose
[12] = drug combination growth inhibition, ovarian cancer – cell-based, oncology-focused library, rucaparib conditional, profiling panel (AID 1508598); conditions: patient-derived ovarian cancer cells, CellTiter-Glo viability, 144 h, stronger effect = lower value
[13] = growth inhibition, single agent or in combination, cell-based, chromothripsis tumors, cisplatin or BGB combos (AID 1671449; in the data active = inhibition above about 80%;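 also: cells exposed for 96 hours; 0% = vehicle DMSO and 100% = killing by high DMSO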); conditions: LFS_MB_P medulloblastoma cells
[14] = growth inhibition, single agent and combos, cell-based, chromothripsis tumors, cisplatin or BGB combos (AID 1671450; in the data active = inhibition above about 80%;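 also: cells exposed to compound for four days; 0% = vehicle DMSO and 100% = cell killing by high DMSO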); conditions: HDN33 neuroblastoma cells, stronger effect = higher value
[15] = growth inhibition, single agents and combos, ICB984, cell-based, cisplatin or BGB combos, synergistic combos for chromothripsis tumors (AID 1671451; call rule not given here;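 also: cells exposed for 96 hours before readout; 0% = vehicle DMSO and 100% = killing by high DMSO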); conditions: ICB984 medulloblastoma cells, drug combinations, stronger effect = higher value
[16] = growth inhibition, single agents and combos, HTB85, cell-based, BGB or cisplatin IC20 combos, synergistic combos for chromothripsis tumors (AID 1671453; in the data active = inhibition above about 80%;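 also: cells exposed for 96 hours before readout; 0% = vehicle DMSO and 100% = high DMSO killing control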); conditions: HTB85 osteosarcoma cells, drug combinations, stronger effect = higher value
[17] = growth inhibition, MDA-MB-436, cell-based, BGB or cisplatin combos, synergistic combos for chromothripsis tumors (AID 1671458; call rule not given here;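 also: cells exposed for 96 hours; 0% = vehicle DMSO and 100% = killing by high DMSO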); conditions: MDA-MB-436 breast carcinoma growth inhibition, drug combinations, stronger effect = higher value
[18] = BT084 cell growth, single and combined drugs, ICGC_MB145, cisplatin and BGB IC40 combos (AID 1671461; in the data active = inhibition above about 80%;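 also: cells exposed to drugs for 96 hours; 0% = vehicle DMSO and 100% = high DMSO full killing control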); conditions: BT084 medulloblastoma cells, drug combinations, stronger effect = higher value
[19] = RCMB18 cell growth, single agent and combined, cisplatin and BGB IC40 combos (AID 1671462; in the data active = inhibition above about 80%;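 also: cells exposed to compound for four days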); conditions: RCMB18 medulloblastoma cells, stronger effect = higher value

For `CN(C)CCN(C)C(=O)c1ccc(NC(=O)Nc2ccc(-c3nc(N4CCOCC4)c4ccn(CC(F)(F)F)c4n3)cc2)cc1`, the AC50 [1] was 235 nM (active), the AC50 [2] was 743 nM (active) and the AC50 [3] was 469 nM (active). The AC50 [4] was 33.2 nM (active), the AC50 [5] was 742 nM (active) and the AC50 [6] was 332 nM (active). The AC50 [7] was 662 nM (active), the AC50 [8] was 1480 nM (active) and the SSMD [9] was 1.02. The cell count [9] was 7060 and the plate-normalised HSF1 focus index [9] was 1.06 (inactive).
In the case of `C#Cc1cccc(Nc2ncnc3cc(OC)c(OCCCCCCC(=O)NO)cc23)c1`, the AC50 [1] is reported as 742 nM (active), the AC50 [2] is reported as 398 nM (active) and the AC50 [3] is reported as 148 nM (active). The AC50 [4] was 418 nM (active), the AC50 [5] was 661 nM (active) and the AC50 [6] was 417 nM (active). For the same molecule, the AC50 [7] was 74.3 nM (active), the AC50 [8] was 833 nM (active) and the fold change ([10]; stronger effect = lower value, cell number ratio, induced over uninduced) was 0.901 (inactive). For the same molecule, the fold change ([10]; measured here: relative caspase fold change +Dox/-Dox) was 0.807, the cell count ([10]; measured here: total cells with miR-34 induction, stronger effect = lower value) was 1090 and the cell count ([10]; measured here: total cells without miR-34 induction) was 1210. The SSMD [9] was -4.22, the cell count [9] was 7310 and the plate-normalised HSF1 focus index [9] was 0.849 (inactive). The z-score ([11]; MELAS cybrid survival, CellTiter-Glo 48 h, stronger effect = higher value) was 1.07 (inactive), the z-score ([11]; Rieske KO mouse fibroblast survival, CellTiter-Glo 72 h) was 1.33 and the viability ([12]; at 0.000305 µM, OCI-C5x cells, with rucaparib 10 µM, 100% = cells with rucaparib alone) was 114% (inactive). The viability ([12]; at 0.000305 µM, OCI-C5x cells, without rucaparib) was 114% (inactive), the viability ([12]; at 0.000305 µM, OCI-P5x cells, with rucaparib 20 µM, 100% = cells with rucaparib alone) was 108% (inactive) and the viability ([12]; at 0.000305 µM, OCI-P5x cells, without rucaparib) was 96.4% (active). The viability ([12]; at 0.00122 µM, OCI-C5x cells, with rucaparib 10 µM, 100% = cells with rucaparib alone) was 111% (inactive), the viability ([12]; at 0.00122 µM, OCI-C5x cells, without rucaparib) was 113% (inactive) and the viability ([12]; at 0.00122 µM, OCI-P5x cells, with rucaparib 20 µM, 100% = cells with rucaparib alone) was 104% (inactive). The viability ([12]; at 0.00122 µM, OCI-P5x cells, without rucaparib) was 98.8% (active), the viability ([12]; at 0.00488 µM, OCI-C5x cells, with rucaparib 10 µM, 100% = cells with rucaparib alone) was 118% (inactive) and the viability ([12]; at 0.00488 µM, OCI-C5x cells, without rucaparib) was 106% (inactive). The viability ([12]; at 0.00488 µM, OCI-P5x cells, with rucaparib 20 µM, 100% = cells with rucaparib alone) was 113% (inactive), the viability ([12]; at 0.00488 µM, OCI-P5x cells, without rucaparib) was 111% (inactive) and the viability ([12]; at 0.0195 µM, OCI-C5x cells, with rucaparib 10 µM, 100% = cells with rucaparib alone) was 112% (inactive). The viability ([12]; at 0.0195 µM, OCI-C5x cells, without rucaparib) was 112% (inactive), the viability ([12]; at 0.0195 µM, OCI-P5x cells, with rucaparib 20 µM, 100% = cells with rucaparib alone) was 110% (inactive) and the viability ([12]; at 0.0195 µM, OCI-P5x cells, without rucaparib) was 109% (inactive). The viability ([12]; at 0.0781 µM, OCI-C5x cells, with rucaparib 10 µM, 100% = cells with rucaparib alone) was 113% (inactive), the viability ([12]; at 0.0781 µM, OCI-C5x cells, without rucaparib) was 113% (inactive) and the viability ([12]; at 0.0781 µM, OCI-P5x cells, with rucaparib 20 µM, 100% = cells with rucaparib alone) was 107% (inactive). The viability ([12]; at 0.0781 µM, OCI-P5x cells, without rucaparib) was 108% (inactive), the viability ([12]; at 0.313 µM, OCI-C5x cells, with rucaparib 10 µM, 100% = cells with rucaparib alone) was 87.3% (active) and the viability ([12]; at 0.313 µM, OCI-C5x cells, without rucaparib) was 85.9% (active). The viability ([12]; at 0.313 µM, OCI-P5x cells, with rucaparib 20 µM, 100% = cells with rucaparib alone) was 91.1% (active), the viability ([12]; at 0.313 µM, OCI-P5x cells, without rucaparib) was 98.9% (active) and the viability ([12]; at 1.25 µM, OCI-C5x cells, with rucaparib 10 µM, 100% = cells with rucaparib alone) was 10.5% (active). For the same molecule, the viability ([12]; at 1.25 µM, OCI-C5x cells, without rucaparib) was 39.1% (active), the viability ([12]; at 1.25 µM, OCI-P5x cells, with rucaparib 20 µM, 100% = cells with rucaparib alone) was 3.13% (active) and the viability ([12]; at 1.25 µM, OCI-P5x cells, without rucaparib) was 21.8% (active). For the same molecule, the viability ([12]; at 5 µM, OCI-C5x cells, with rucaparib 10 µM, 100% = cells with rucaparib alone) was 5.56% (active), the viability ([12]; at 5 µM, OCI-C5x cells, without rucaparib) was 5.78% (active) and the viability ([12]; at 5 µM, OCI-P5x cells, with rucaparib 20 µM, 100% = cells with rucaparib alone) was 1.22% (active). For the same molecule, the viability ([12]; at 5 µM, OCI-P5x cells, without rucaparib) was 1.21% (active), the inhibition ([13]; at 0.5 µM, stronger effect = higher value) was 17.8% (inactive) and 78.4% (inactive) and the inhibition ([13]; measured here: combination with BGB IC20, at 0.005 µM) was -22.9% and -21.6%. The inhibition ([13]; measured here: combination with BGB IC40, at 0.005 µM) was -38.4% and -30.8%, the inhibition ([13]; measured here: combination with BGB IC40, at 0.05 µM) was -32.8% and -22.5% and the inhibition ([13]; measured here: combination with cisplatin, at 0.5 µM, stronger effect = higher value) was 83.8% and 104%. For the same molecule, the inhibition ([13]; measured here: combination with cisplatin, at 5 µM, stronger effect = higher value) was 112% and 113%, the inhibition ([14]; BGB combo, at 5 µM) was 99.5% and 95.1% and the inhibition ([14]; at 0.5 µM) was -1.62% (inactive) and 3.24% (inactive). The inhibition ([14]; cisplatin combo, at 5 µM) was 99.9% and 94.2%, the inhibition ([14]; measured here: with BGB IC20 combination, at 0.5 µM) was -9.96% and -0.599% and the inhibition ([14]; measured here: with cisplatin IC20 combination, at 0.5 µM) was 6.06% and 12.1%. For the same molecule, the inhibition ([14]; single agent, at 5 µM) was 99.8% and 96.9%, the inhibition ([15]; BGB IC20 combo, at 0.005 µM) was 68.4% and 23% and the inhibition ([15]; BGB IC40 combo, at 0.005 µM) was 78.3% and 29.4%. For the same molecule, the inhibition ([15]; BGB IC40 combo, at 0.05 µM) was 98% and 101%, the inhibition ([15]; at 0.5 µM) was -18.6% (inactive) and -24.1% (inactive) and the inhibition ([15]; cisplatin combo, at 0.05 µM) was 97.9% and 101%. The inhibition ([15]; cisplatin combo, at 0.5 µM) was -22% and -24.1%, the inhibition ([15]; cisplatin combo, at 5 µM) was -70.9% and -33.8% and the inhibition ([15]; measured here: 5 uM single agent, at 5 µM) was -13.9% and -10.2%. For the same molecule, the inhibition ([16]; at 0.5 µM) was 11.7% (inactive) and 4.4% (inactive), the inhibition ([16]; measured here: with BGB IC20, at 0.5 µM) was -2.94% and -22.5% and the inhibition ([16]; measured here: with BGB IC20, at 5 µM) was 99.7% and 73%. The inhibition ([16]; measured here: with cisplatin IC20, at 0.5 µM) was 26% and 9.91%, the inhibition ([16]; measured here: with cisplatin IC20, at 5 µM) was 67.6% and 94.8% and the inhibition ([16]; single agent, at 5 µM) was 99.9% and 74.9%. The inhibition ([17]; at 0.5 µM) was -4.99% (inactive) and -13.2% (inactive), the inhibition ([17]; measured here: BGB combination, at 0.5 µM) was -10.9% and -11.9% and the inhibition ([17]; measured here: BGB combination, at 5 µM) was 61.3% and 55.7%. For the same molecule, the inhibition ([17]; measured here: cisplatin combination, at 0.5 µM) was -18.9% and -27.4%, the inhibition ([17]; measured here: cisplatin combination, at 5 µM) was 74.5% and 60.7% and the inhibition ([18]; at 0.5 µM) was 82% (active) and 58.2% (inactive). The inhibition ([18]; cisplatin combination, at 0.5 µM) was 99.1% and 87.2%, the inhibition ([18]; cisplatin combination, at 5 µM) was 103% and 101% and the inhibition ([18]; measured here: BGB IC40 combination 0.05 uM, at 0.05 µM) was -29.2% and 20%. The inhibition ([18]; single agent, at 5 µM) was 106% and 108%, the inhibition ([19]; at 0.5 µM) was 69.7% (inactive) and 45.9% (inactive) and the inhibition ([19]; cisplatin combo, at 5 µM) was 96.3%. For the same molecule, the inhibition ([19]; measured here: BGB IC40 combination, at 0.05 µM) was -10.5% and -3.2%, the inhibition ([19]; measured here: combination with cisplatin, at 0.5 µM) was 82.3% and 57.4% and the inhibition ([19]; single agent, at 5 µM) was 89.6% and 92.4%.
